IL-1B inflam inh: qHTS for Inhibitors of Inflammasome Signaling: IL-1-beta AlphaLISA Primary Screen | hit rate 4.7% among 360,000 | THP-1 LPS/ATP IL-1B secretion, AlphaLISA, 16 h; active compounds read low | activity change, % at 57.5 µM; in the data active = activity change below about -50%; inconclusive = mostly about -30% to -49%
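THP-1 cells pretreated 1 hr with compounds (up to 57.5 uM final), then stimulated with LPS (250 ng/mL final) plus ATP (1.25 mM final); secreted IL-1B measured by AlphaLISA after 16 hr, decreased signal indicating inhibition.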
CtBP-E1A blk: qHTS Assay for Inhibitors of the CtBP/E1A Interaction; CtBP / adenovirus E1A interaction (AlphaScreen); AlphaScreen GST-E1A/His-CtBP binding, 1536-well; active compounds read low; activity change, % (no concentration beside the values); hit rate 0.49% among 340,000; in the data active = activity change below about -65%; inconclusive = mostly about -30% to -63%
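AlphaScreen with 125 nM GST-E1A and 125 nM His-CtBP (5X stocks) in Tris pH 8.0, 300 mM NaCl, BSA, Tween 20, TCEP. Compounds preincubated 2 h at 37 deg C, then glutathione donor/nickel acceptor beads added for 1 h at 37 deg C in dark.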
DT40 TDP1 CPT: qHTS for Inhibitors of human tyrosyl-DNA phosphodiesterase 1 (TDP1): qHTS in cells in presence of CPT | chicken DT40 Tdp1-/-;hTDP1 cells + 20 nM CPT, ATP luminescence, 48 h | Potency, µM (titrated, usually from 46.2 µM), hits mostly inhibitors | hit rate 12% among 420,000; note: nearly all actives have a fitted effect of over 55% in size
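Chicken DT40 Tdp1-/- cells stably complemented with human TDP1 were seeded at 400 cells/well in medium containing 20 nM camptothecin, exposed to pin-transferred compounds, and grown at 37 °C for at least 48 hr. Viability was read as ATP luminescence.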
Six1-Eya2 blk: qHTS Assay for Inhibitors of the Six1/Eya2 Interaction. Homeobox protein SIX1 (Homo sapiens) + Protein phosphatase EYA2 (Homo sapiens), …. AlphaScreen GST-Six1/His-Eya2 binding, biochemical; active compounds read low. activity change, % (test concentration not listed). hit rate 0.56% among 360,000; in the data active = activity change below about -65%; inconclusive = mostly about -30% to -63%
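Six1/Eya2 binding was read as AlphaScreen signal after compounds were pinned into GST-Six1 plus His-tagged Eya2 (5X stock 250/500 nM) in pH 8.0 Tris/NaCl/TCEP buffer, beads added, then incubated 1 h, 37 C, dark.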
DT40 TDP1 no CPT: qHTS for Inhibitors of human tyrosyl-DNA phosphodiesterase 1 (TDP1): qHTS in cells in absence of CPT; DT40 Tdp1-/- hTDP1 cells, no CPT, ATP luminescence, 48 h; Potency, µM (doses to about 46.2 µM), actives largely listed as inhibitors; hit rate 15% among 420,000; note: nearly all actives have a fitted effect of over 55% in size
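A cellular qHTS used chicken DT40 cells lacking endogenous Tdp1 but carrying stably transfected human TDP1. Compounds were applied without camptothecin, and cell growth kinetics were judged by ATP-dependent luminescence after ≥48 hr.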
TDP1 block: qHTS Assay for Inhibitors of Tyrosyl-DNA Phosphodiesterase (TDP1); Tyrosyl-DNA phosphodiesterase 1 (Homo sapiens), Q9NUW8; recombinant TDP1, AlphaScreen DNA substrate cleavage; Potency, µM (series often up to 130 µM), actives largely listed as inhibitors; hit rate 0.28% among 350,000; AID 485290, 2010; note: nearly all actives have a fitted effect of over 40% in size
Target sequence (Q9NUW8 whole entry, looked up): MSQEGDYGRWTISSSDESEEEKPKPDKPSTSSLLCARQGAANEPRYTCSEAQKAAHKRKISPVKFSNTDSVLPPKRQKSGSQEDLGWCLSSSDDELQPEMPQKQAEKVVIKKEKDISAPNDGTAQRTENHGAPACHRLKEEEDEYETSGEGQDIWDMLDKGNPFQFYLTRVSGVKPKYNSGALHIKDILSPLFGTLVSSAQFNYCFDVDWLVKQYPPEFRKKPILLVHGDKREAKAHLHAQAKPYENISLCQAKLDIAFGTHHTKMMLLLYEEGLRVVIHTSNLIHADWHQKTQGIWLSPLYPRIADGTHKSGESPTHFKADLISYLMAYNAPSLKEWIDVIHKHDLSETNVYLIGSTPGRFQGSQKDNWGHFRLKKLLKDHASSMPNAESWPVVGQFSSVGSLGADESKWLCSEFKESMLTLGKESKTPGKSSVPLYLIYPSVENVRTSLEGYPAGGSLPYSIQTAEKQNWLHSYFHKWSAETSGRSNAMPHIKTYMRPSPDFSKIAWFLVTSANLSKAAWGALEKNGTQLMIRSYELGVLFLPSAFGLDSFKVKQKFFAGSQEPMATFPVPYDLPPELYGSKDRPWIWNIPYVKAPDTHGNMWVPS
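E. coli-derived human Tdp1, 1 nM final. Cpd preinc 15 min RT; substrate 15 nM final, 5 min RT; AS bead mix 10 ug/ml final, 10 min RT. Signal loss = tyrosine-FITC cleavage. No-enzyme wells = max signal.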
Numbers stand for hits; 0 = inactive; ? = inconclusive; - = not tested or not shown; [ ] = remark or other dose. Hits are enriched below; roughly 18% of the tested compounds scored in any of these assays. Unless noted, calls come from the whole dose curve; as a rule, active = well fitted curve in the direction sought with a large enough effect; inconclusive = small, poorly fitted or top-dose-only effect, or another doubt; inactive = no such curve, though single readings can be large; an effect the other way counts as inactive or inconclusive.

SMILES	IL-1B inflam inh	CtBP-E1A blk	DT40 TDP1 CPT	Six1-Eya2 blk	DT40 TDP1 no CPT	TDP1 block
Cc1ccc(C(=O)N/C(=C\c2ccco2)C(=O)N2CCOCC2)cc1C	0	0	0	0	0	0
Cc1nc(NS(=O)(=O)c2ccccc2)sc1C(=O)NN	0	0	0	0	0	0
CCNc1nc(NCC)nc(N/N=C/c2ccc([N+](=O)[O-])o2)n1	0	-85.4	16.4µM	-83.5	16.4µM	0
O=C1CCc2cc(-c3csc(-c4ccc(O)cc4)n3)ccc2N1	-	-	11µM	-	3.2µM	-
Cc1ccccc1OCC(O)CN (stereo unspecified)	0	0	0	0	0	0
COC(=O)c1cc(C)nc2c1c(=O)nc(SCc1cc(C)ccc1C)n2C1CC1	-	-	0	-	?	0
CC[C@]12c3[nH]c4ccccc4c3CCN1C(=O)C(CC(=O)NCCC1=CCCCC1)C[C@@H]2C(=O)N1CCN(C(=O)C2CC2)CC1 (stereo partly specified)	0	0	18.4µM	0	16.4µM	0
O=C(/C=C/c1ccccc1)NC(=S)NNC(=O)c1cccnc1	0	?	13µM	0	5.8µM	0
CCOC(=O)c1cc(C)n(CC2CCC(C(=O)Nc3ccc(OC)cc3)CC2)c1C (stereo unspecified)	-	-	14.6µM	-	20.6µM	0
O=C(/C=C/c1cccs1)Nc1scc(-c2ccccc2)c1C(=O)O	0	0	0	0	0	32µM
CN(Cc1cccs1)C(=O)/C=C/c1ccccc1[N+](=O)[O-]	0	0	0	0	0	0
CN(C)c1c(Cl)cc(/C=C/c2ccnc3ccccc23)cc1Br	-	-	4.47µM	-	3.55µM	-
COc1ccc(N2C(=O)CC(Sc3ncn[nH]3)C2=O)c(OC)c1 (stereo unspecified)	0	0	2.9µM	0	2.9µM	0
CC(C)(C)c1ccc(OCc2ccc(C(=O)NN)o2)cc1	0	-	?	0	?	0
COc1ccc(NC(=O)Cn2cc(C(C)=O)c3ccccc32)cc1	0	0	5.17µM	0	?	-
Cc1ccc(-n2ncc(Cl)c2C(=O)NCc2ccccc2)cc1	0	0	0	0	0	-
O=C(NC1CCSc2ccccc21)c1cccc(S(=O)(=O)N2CCOCC2)c1 (stereo unspecified)	0	0	0	0	0	-
Cc1cc(NC(=O)c2coc(=O)c(Br)c2)ccc1C(C)C	-	0	0.517µM	0	1.84µM	0
CCOC(=O)c1c(C)n(C)c2c(C)cc(O)c(OC(C)=O)c12	0	0	9.2µM	0	13µM	0
Cc1ccc(NC(=O)c2sc3ccccc3c2Cl)cc1	-	-	0	-	0	0[12.3 µM]
Cc1ccc(SC(C)C(=O)Nc2ccc(S(=O)(=O)N3CCOCC3)cc2)cc1 (stereo unspecified)	0	0	?	0	16µM	0
NC(Cc1ccc(C(F)(F)F)cc1)c1csc(Nc2nccc(C(F)(F)F)n2)n1 (stereo unspecified)	0	0	?	0	?	-
COc1ccc(-c2cc(OC(=O)c3ccccc3C)c3c(C)oc(C)c3c(=O)c2)cc1	-	-	?	-	16.4µM	0
O=C(c1ccc2c(c1)N(Cc1ccccc1)C(=O)c1ccccc1S2(=O)=O)N1CCc2ccccc21	-	-	4.1µM	-	3.3µM	0
Cc1cc(C)c(S(=O)(=O)/N=C2\C=C(NS(=O)(=O)c3ccccc3)C(=O)c3ccccc32)c(C)c1	0	0	?	0	0	-
SMILES	IL-1B inflam inh	CtBP-E1A blk	DT40 TDP1 CPT	Six1-Eya2 blk	DT40 TDP1 no CPT	TDP1 block
Cn1c(CCN2CCCCC2)nc2cc(NS(=O)(=O)c3ccccc3)ccc21	-50	0	?	0	?	0
CC(=O)N1CCN(C(=O)c2ccc(Cl)c(S(=O)(=O)N3CCCC3)c2)CC1	0	0	0	0	0	0
C#CCNC(=O)C[C@@H]1C[C@@]2(C(=O)OC)CCCCC=C2N(Cc2cccc3ccccc23)C1=O	0	0	?	0	?	-
Cc1ccc2c(C)c(C(=O)N3CCC(C(N)=O)(N4CCCCC4)CC3)oc2c1C	0	0	?	0	21µM	-
CC(C)(C)c1ccc(C(O)c2ncc(-c3ccccc3Cl)[nH]2)cc1 (stereo unspecified)	?	0	?	0	?	-
CC(=Nc1ccccc1)C1=C(O)C(Cc2ccccc2)NC1=O (stereo unspecified)	0	0	0.012µM	0	0.0058µM	-
COc1ccc(N2CCN(c3nc(NCCc4ccc(OC)c(OC)c4)nc(OC)n3)CC2)cc1	?	?	6.5µM	?	4.6µM	0
Cc1cc(=O)[nH]c(N/N=C/c2c(O)n(-c3ccccc3)c(=O)c3ccccc23)n1	0	?	0	-87	?	0
O=C(CNC(=O)C(c1ccccc1)c1ccccc1)N/N=C/c1ccc(O)c([N+](=O)[O-])c1	0	0	0	0	0	0
COC(=O)Cn1c(=N)n(CCN2CCCCC2)c2ccccc21	0	0	0	0	0	0
CCOc1ccc(S(=O)(=O)N2CCCCC2)c2ccccc12	0	0	18µM	0	21µM	0
CC(C)Oc1cccc(C(=O)NC(=S)Nc2cccc(C(F)(F)F)c2)c1	0	0	?	0	?	0
CCn1c(Cl)c(C=O)s/c1=N\S(=O)(=O)c1ccccc1	0	0	0.82µM	0	0.366µM	0
O=C(CCN1C(=O)C2C3C=CC(C3)C2C1=O)N1CCN(c2cccc(Cl)c2)CC1 (stereo unspecified)	0	0	16µM	0	16µM	0
Cc1cc(C)cc(NC(=O)NCc2nnc(SCc3ccccc3)n2C)c1	0	0	0	0	0	0
Cc1ccc(C)c(CN2C(=O)c3ccccc3S(=O)c3ccc(C(=O)N(C)Cc4ccccc4)cc32)c1 (stereo unspecified)	-	-	18µM	-	?	0
Cc1ccc(C2CC(=O)C(C=NCCN3CCN(C(=S)Nc4ccc(F)cc4)CC3)=C(O)C2)cc1 (stereo unspecified)	0	0	0	0	?	0
CC(C)(C)c1ccc(C(=O)c2c[nH]c(C(=O)NCc3cccnc3)c2)cc1	0	0	18.4µM	0	16.4µM	0

Assay outcomes: PubChem, National Center for Advancing Translational Sciences (NCATS)
